From PubChem BioAssay (NCI) come the findings set out here.

Values joined by “and” are separate entries in the source; they are usually repeats but may differ in a detail not shown here. Equal entries are not always repeated. About 79,000 compounds went through this panel and 15% of them were active in at least one assay; those are over-represented in the sample as a whole. A structure can be active in one record and inactive in another. Active and inactive are the calls of the source. No stated cut-off is given here; in the data, active means growth inhibition above about 70%; inactive means the rest.

The nature of experiment [1]: NCI Yeast Anticancer Drug Screen. Data for the rad50 strain (AID 155).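 Further: 0% = growth of vehicle-only cultures of the same strain.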 The note with it: S. cerevisiae rad50 strain growth inhibition, stronger effect = higher value. In outline: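 Growth of the mutant yeast was measured after compound exposure and referenced to vehicle-treated cultures.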
A short description of experiment [2]: NCI Yeast Anticancer Drug Screen. Data for the mec2-1 strain (AID 157). The note with it: S. cerevisiae mec2-1 strain, stronger effect = higher value. In short, it runs like this: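 Yeast mec2-1 mutant treated with compound. Readout: growth inhibition vs vehicle controls.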
Experiment [3] in a line: NCI Yeast Anticancer Drug Screen. Data for the sgs1 mgt1 strain (AID 161).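 Further: 0% = growth of cultures given vehicle only.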 The note with it: S. cerevisiae sgs1 mgt1 strain, stronger effect = higher value. In outline: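 Inhibition of yeast growth, normalised to vehicle-treated controls, is reported for a strain bearing genetic alterations in DNA damage repair.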
Experiment [4] in a line: NCI Yeast Anticancer Drug Screen. Data for the cln2 rad14 strain (AID 165).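 Further: 0% = growth equal to vehicle treated cultures.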 The note with it: S. cerevisiae cln2 rad14 strain, stronger effect = higher value. In short, it runs like this:
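cln2 rad14 yeast strain; compound exposure; growth inhibition read vs vehicle controls.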

Experiment [5] can be described thus: NCI Yeast Anticancer Drug Screen. Data for the bub3 strain (AID 167). The note with it: S. cerevisiae bub3 mutant strain, stronger effect = higher value. In outline: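 Whole-cell yeast assay. The mutant strain was incubated with compounds, and growth inhibition was determined by comparison with vehicle-treated cells.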
Experiment [6] in a line: NCI Yeast Anticancer Drug Screen. Data for the mlh1 rad18 strain (AID 175). To be noted: S. cerevisiae mlh1 rad18 strain growth inhibition, stronger effect = higher value. In outline: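 Yeast w/ defined DNA-repair lesions; compound exposure; growth vs vehicle controls → % inhibition.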
Setting [7] is: at 5.0 µM (retest, dose inferred, filed as 0.5).
[8] abbreviates: at 50.0 µM (retest, dose inferred, filed as 5.0).

As for `Cc1cc(=O)[nH]c2ccc(Cc3ccc(N)cc3)cc12`, the growth inhibition in experiment [1] (setting [7]) is -3% (inactive); in experiment [1] (setting [8]), 12% (inactive); in experiment [1] (at 50.0 µM), 6.25% (inactive) and 15.6% (inactive); in experiment [2] (setting [7]), 9% (inactive); in experiment [2] (setting [8]), 22% (inactive); in experiment [2] (at 50.0 µM), 1.7% (inactive) and 0.45% (inactive). The growth inhibition in experiment [3] (setting [7]) is 15% (inactive); in experiment [3] (setting [8]), 27% (inactive); in experiment [3] (at 50.0 µM) it was 14.6% (inactive) and 1.2% (inactive); in experiment [4] (setting [7]), 0% (inactive); in experiment [4] (setting [8]), -2% (inactive); in experiment [4] (at 50.0 µM), 13.2% (inactive) and 31.4% (inactive). The growth inhibition is 3% (inactive) in experiment [5] (setting [7]); 10% (inactive) in experiment [5] (setting [8]); 19.1% (inactive) and -13.5% (inactive) in experiment [5] (at 50.0 µM); 21% (inactive) in experiment [6] (setting [7]); 22% (inactive) in experiment [6] (setting [8]); 11.8% (inactive) and -1% (inactive) in experiment [6] (at 50.0 µM).
For `COc1nc(NC2OC(CO)C(O)C(O)C2O)c(Cl)c(=O)n1C` (stereo unspecified), the growth inhibition in experiment [1] (setting [7]) is 1% (inactive); in experiment [1] (setting [8]) it was 5% (inactive); in experiment [1] (at 50.0 µM), 17.7% (inactive); in experiment [2] (setting [7]), 3% (inactive); in experiment [2] (setting [8]) it was 0% (inactive); in experiment [2] (at 50.0 µM) it was 74.5% (active). Moreover, the growth inhibition in experiment [3] (setting [7]) was 2% (inactive); in experiment [3] (setting [8]), -2% (inactive); in experiment [3] (at 50.0 µM), 87.3% (active); in experiment [4] (setting [7]), 1% (inactive); in experiment [4] (setting [8]), 3% (inactive); in experiment [4] (at 50.0 µM) it was 69.3% (inactive). In addition, the growth inhibition is -1% (inactive) in experiment [5] (setting [7]); -2% (inactive) in experiment [5] (setting [8]); 71.2% (active) in experiment [5] (at 50.0 µM); -1% (inactive) in experiment [6] (setting [7]); -3% (inactive) in experiment [6] (setting [8]); 88.9% (active) in experiment [6] (at 50.0 µM).
As for `O=C1C(CN2CCCCC2)CCCC1CN1CCCCC1` (stereo unspecified), the growth inhibition is 0% (inactive) in experiment [1] (setting [7]); 25% (inactive) in experiment [1] (setting [8]); 13.3% (inactive) and 4.85% (inactive) in experiment [1] (at 50.0 µM); 2% (inactive) in experiment [2] (setting [7]); 44% (inactive) in experiment [2] (setting [8]); -11.6% (inactive) and 24.8% (inactive) in experiment [2] (at 50.0 µM). Also, the growth inhibition is 1% (inactive) in experiment [3] (setting [7]); 29% (inactive) in experiment [3] (setting [8]); 10.4% (inactive) and 31.3% (inactive) in experiment [3] (at 50.0 µM); -4% (inactive) in experiment [4] (setting [7]); 6% (inactive) in experiment [4] (setting [8]); -46.1% (inactive) and 41.2% (inactive) in experiment [4] (at 50.0 µM). The growth inhibition is -4% (inactive) in experiment [5] (setting [7]); 20% (inactive) in experiment [5] (setting [8]); -3.9% (inactive) and 59.3% (inactive) in experiment [5] (at 50.0 µM); -1% (inactive) in experiment [6] (setting [7]); 29% (inactive) in experiment [6] (setting [8]); 3.2% (inactive) and 10.4% (inactive) in experiment [6] (at 50.0 µM).
As for `Cc1nc2ccccc2cc1CCl`, the growth inhibition in experiment [1] (setting [7]) is -113% (inactive); in experiment [1] (setting [8]) it was 91% (active); in experiment [1] (at 50.0 µM), 82.5% (active); in experiment [2] (setting [7]), -44% (inactive); in experiment [2] (setting [8]), 46% (inactive); in experiment [2] (at 50.0 µM), 59.5% (inactive). The growth inhibition in experiment [3] (setting [7]) was -51% (inactive); in experiment [3] (setting [8]), 91% (active); in experiment [3] (at 50.0 µM), 63.8% (inactive); in experiment [4] (setting [7]) it was -47% (inactive); in experiment [4] (setting [8]), 80% (active); in experiment [4] (at 50.0 µM) it was 70.3% (active). In addition, the growth inhibition in experiment [5] (setting [7]) was -69% (inactive); in experiment [5] (setting [8]), 76% (active); in experiment [5] (at 50.0 µM), 32.9% (inactive); in experiment [6] (setting [7]), -122% (inactive); in experiment [6] (setting [8]) it was 90% (active); in experiment [6] (at 50.0 µM) it was 69.8% (inactive).
As to `COc1ccccc1NC(=O)C(/C=N/C(=S)NCCNc1ccc(OC)c(OC)c1)=C(\C)O`, the growth inhibition in experiment [1] (setting [7]) is 1% (inactive); in experiment [1] (setting [8]) it was 3% (inactive); in experiment [1] (at 50.0 µM) it was 9.7% (inactive); in experiment [2] (setting [7]), -55% (inactive); in experiment [2] (setting [8]), -10% (inactive); in experiment [2] (at 50.0 µM) it was -2.25% (inactive). Also, the growth inhibition was 2% (inactive) in experiment [3] (setting [7]); -8% (inactive) in experiment [3] (setting [8]); 16.4% (inactive) in experiment [3] (at 50.0 µM); -22% (inactive) in experiment [4] (setting [7]); -14% (inactive) in experiment [4] (setting [8]); 43.2% (inactive) in experiment [4] (at 50.0 µM). Moreover, the growth inhibition in experiment [5] (setting [7]) is 2% (inactive); in experiment [5] (setting [8]) it was -27% (inactive); in experiment [5] (at 50.0 µM) it was 7.25% (inactive); in experiment [6] (setting [7]) it was 10% (inactive); in experiment [6] (setting [8]), -2% (inactive); in experiment [6] (at 50.0 µM), 15.1% (inactive).
As for `O=C(NNc1ccnc2cc(Cl)ccc12)/C(=C/c1ccc2c(c1)OCO2)NC(=O)c1ccccc1`, the growth inhibition in experiment [1] (setting [7]) is 12% (inactive); in experiment [1] (setting [8]), 71% (active); in experiment [1] (at 50.0 µM), 90.7% (active); in experiment [2] (setting [7]), -18% (inactive); in experiment [2] (setting [8]), 46% (inactive); in experiment [2] (at 50.0 µM), 77.3% (active). The growth inhibition in experiment [3] (setting [7]) was -4% (inactive); in experiment [3] (setting [8]), 47% (inactive); in experiment [3] (at 50.0 µM) it was 86.8% (active); in experiment [4] (setting [7]), 2% (inactive); in experiment [4] (setting [8]), 64% (inactive); in experiment [4] (at 50.0 µM), 79.7% (active). Further, the growth inhibition in experiment [5] (setting [7]) was -9% (inactive); in experiment [5] (setting [8]), 83% (active); in experiment [5] (at 50.0 µM), 58.9% (inactive); in experiment [6] (setting [7]), -2% (inactive); in experiment [6] (setting [8]) it was 71% (active); in experiment [6] (at 50.0 µM), 93.1% (active).
With `O=C1c2cccc(O)c2C(=O)c2cccc(O)c21`, the growth inhibition in experiment [1] (setting [7]) is 6% (inactive); in experiment [1] (setting [8]), 17% (inactive); in experiment [1] (at 50.0 µM), 20.7% (inactive) and 33.4% (inactive); in experiment [2] (setting [7]), 9% (inactive); in experiment [2] (setting [8]), 17% (inactive); in experiment [2] (at 50.0 µM), 12.1% (inactive) and 22.7% (inactive). Besides, the growth inhibition in experiment [3] (setting [7]) is 0% (inactive); in experiment [3] (setting [8]), 7% (inactive); in experiment [3] (at 50.0 µM), 18.1% (inactive) and 82.8% (active); in experiment [4] (setting [7]) it was 4% (inactive); in experiment [4] (setting [8]), 24% (inactive); in experiment [4] (at 50.0 µM), 12.4% (inactive) and -23.5% (inactive). Besides, the growth inhibition in experiment [5] (setting [7]) was 4% (inactive); in experiment [5] (setting [8]) it was 1% (inactive); in experiment [5] (at 50.0 µM), 6% (inactive) and 30.1% (inactive); in experiment [6] (setting [7]), 7% (inactive); in experiment [6] (setting [8]) it was 39% (inactive); in experiment [6] (at 50.0 µM) it was 6.5% (inactive) and 76.8% (active).
